# In the supplement of paper PMC10681739:
# Legend:
# ETS1 = target: T1, ETS1 (UniProt P14921); experiment: TF binding intensity (PBM fluorescence), negative control probe (arbitrary fluorescence units); higher = stronger binding
# T1 sequence: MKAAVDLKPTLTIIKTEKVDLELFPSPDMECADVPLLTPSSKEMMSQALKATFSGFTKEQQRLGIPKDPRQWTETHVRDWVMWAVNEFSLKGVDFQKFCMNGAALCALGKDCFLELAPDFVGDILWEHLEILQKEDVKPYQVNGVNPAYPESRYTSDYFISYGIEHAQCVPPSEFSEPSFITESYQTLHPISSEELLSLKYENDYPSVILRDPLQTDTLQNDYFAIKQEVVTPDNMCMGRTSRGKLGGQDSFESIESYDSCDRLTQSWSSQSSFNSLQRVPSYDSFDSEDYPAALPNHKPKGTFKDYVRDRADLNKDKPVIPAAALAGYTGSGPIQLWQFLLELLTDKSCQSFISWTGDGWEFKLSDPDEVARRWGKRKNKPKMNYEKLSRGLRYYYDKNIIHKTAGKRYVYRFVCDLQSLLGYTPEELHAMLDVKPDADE
# Procedure: (§1)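 gcPBM negative-control 36-bp genomic probes lacking TF binding sites. Each was incubated with recombinant human ETS1 or RUNX1 alone and detected by antibody fluorescence. Values are medians over replicate spots (4 spots for the ETS1-RUNX1 arrays, 3 for the ETS1-ETS1 array). The probes sit in constant array flanks that are not printed.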
# RUNX1 = RUNX1 (UniProt Q01196); experiment: as above
# Sequence of RUNX1 (Q01196 whole entry): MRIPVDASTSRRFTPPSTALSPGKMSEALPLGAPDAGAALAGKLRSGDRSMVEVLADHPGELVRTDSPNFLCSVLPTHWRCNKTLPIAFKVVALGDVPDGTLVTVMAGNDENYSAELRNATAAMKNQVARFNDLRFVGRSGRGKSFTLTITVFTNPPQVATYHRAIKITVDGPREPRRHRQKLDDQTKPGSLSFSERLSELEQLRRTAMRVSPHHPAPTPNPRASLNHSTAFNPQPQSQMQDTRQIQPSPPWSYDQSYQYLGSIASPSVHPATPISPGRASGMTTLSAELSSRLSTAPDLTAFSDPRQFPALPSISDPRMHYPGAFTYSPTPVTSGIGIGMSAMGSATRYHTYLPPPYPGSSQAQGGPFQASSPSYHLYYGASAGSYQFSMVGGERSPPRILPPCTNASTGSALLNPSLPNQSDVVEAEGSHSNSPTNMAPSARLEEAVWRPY
# Procedure: as §1
sequence,measurement,setting,value
ACATGTCAAAGAGCTTCTTTAAGCAGTAGGTGGTTT (protein concentration 10 nM),TF binding intensity,ETS1,143
TGGAATCTCATCCAAGCTGGATTTTGCGATCTTTGA (protein concentration 10 nM),TF binding intensity,ETS1,104
GGGTCTTGCCATTGAGAGGCAGGTGATGTGCTGTTT (protein concentration 10 nM),TF binding intensity,ETS1,132
CCAGCAGCAGTTGTGAATTGGGTAATTTAATGAAAA (protein concentration 10 nM),TF binding intensity,ETS1,116
TTATAATACATGTGCAGTATATTTTCTTGAAACTTC (protein concentration 10 nM),TF binding intensity,ETS1,110
ACGTGTGGGGACCCAAGCTATCCCTAAGAAAGCACT (protein concentration 10 nM),TF binding intensity,ETS1,115
AAGTTAATGAGATATTGTGGTTGTTTGTGTTTGGTT (protein concentration 1 nM),TF binding intensity,ETS1,477
TAAGTATTAAGAGTTGCAACACTCTAATCAAGGATA (protein concentration 10 nM),TF binding intensity,ETS1,102
CCAGCCAACCCAAAGACCACACCCCACCACCTCCTC (protein concentration 1 nM),TF binding intensity,ETS1,491
CAGGTGGATGACTCAGCTGGAGAACAAAGTGGCTTC (protein concentration 10 nM),TF binding intensity,ETS1,122
TAATCCCAGCACTTTGGGAATCCAAGGCAGTCAAAT (protein concentration 10 nM),TF binding intensity,ETS1,94.8
GACATTTCGAGTAAGTGCGGTATACCAGTTAAAAAT (protein concentration 1 nM),TF binding intensity,ETS1,479
TTTAAAAAATCTACTCTGTCCCTTAAAAGGCCGTTT (protein concentration 10 nM),TF binding intensity,ETS1,107
GTATTTTGGGCGATAACACTTTCTCTACTTCTAAAA (protein concentration 10 nM),TF binding intensity,ETS1,116
TGATTTCTTAAGCCAACCTCAAAAAAAAAAAAAGAG (protein concentration 1 nM),TF binding intensity,ETS1,596
CCCTAAGCGCCTGCGCACATTTGCGCATCGCTCTGC (protein concentration 10 nM),TF binding intensity,ETS1,109
TTTTTTTTTTTGGTCTGTGGTTTTGGAGTTTTTGTT (protein concentration 1 nM),TF binding intensity,ETS1,716
GAAGCCAGTGAGCCAGGAGTGCTGATTGGTTAGGGA (protein concentration 10 nM),TF binding intensity,ETS1,107
TTTTTAAATTCGGTTTTGTGTTTTATCTTCAATTTC (protein concentration 10 nM),TF binding intensity,ETS1,105
GTCCCGGCTCGACTCAGTCCTCCAGCCGCCCGGGGA (protein concentration 10 nM),TF binding intensity,ETS1,120
GCTATCTATTTTAATTAGCTAAGATTGCTATTAATA (protein concentration 10 nM),TF binding intensity,ETS1,106
AAATTCTGTAACCAGTGCTCTTGAGCTGCTTGCTGG (protein concentration 10 nM),TF binding intensity,ETS1,102
TCCAGAAGCAGAGGCTGAGAGAGGGATTCTTGTGCC (protein concentration 10 nM),TF binding intensity,ETS1,112
CATGAAGAATATAGCATTGTTTTGTATATGTTTTAA (protein concentration 10 nM),TF binding intensity,ETS1,131
TCCTCTGGTCTCTAAACCACAGCCTCCACCAGCAAC (protein concentration 1 nM),TF binding intensity,ETS1,442
ATTCCAATCCTATGTGCTTTAAAGCTTCTAGACATT (protein concentration 10 nM),TF binding intensity,ETS1,119
CAGGCTGTGGTTTCCATCATGAACACGTGATCCAGC (protein concentration 10 nM),TF binding intensity,ETS1,127
TGCCGTGTACTTGATCTTGTCCCACAGAATCACCTG (protein concentration 10 nM),TF binding intensity,ETS1,112
GGCAAGCTTATATAGTTTGCTTCATAAAACTCTATT (protein concentration 10 nM),TF binding intensity,ETS1,119
TATTTTCCAAAAGTGGCCACAACAACATCTGCCAAC (protein concentration 1 nM),TF binding intensity,ETS1,442
TGACTCTCCCCTCCATTCCCACCCCATACCCCCTTC (protein concentration 10 nM),TF binding intensity,ETS1,198
CCCTTCGCCATTGCAGCCATGCCACCCCTCCTTCTC (protein concentration 10 nM),TF binding intensity,ETS1,149
CTCCTAATTCTGCATGCAACACTCTCCAGAGAGCTG (protein concentration 10 nM),TF binding intensity,ETS1,136
GAAGCAAGGATAATTAACTTCTACCAGTGATCCCCA (protein concentration 10 nM),TF binding intensity,ETS1,124
AGCAGAGTGTGATGAATGGATTCATATACGGTCTGA (protein concentration 10 nM),TF binding intensity,ETS1,103
ACCTCCCACTTGGCTCCCAGGTGGGTGCAGTGAGGC (protein concentration 10 nM),TF binding intensity,ETS1,155
GCGTTCGAGGGACACTGGACATCTGGTGGCCCTCCA (protein concentration 10 nM),TF binding intensity,ETS1,93.7
CTGCTGGGTGGAGTGTGGACAAGCGGCCTTTGCATC (protein concentration 10 nM),TF binding intensity,ETS1,150
GCAGTCAGCCCTTCCCTTCCTGTCCGTCAACTCCGG (protein concentration 2 nM),TF binding intensity,RUNX1,875
TGGGACCTCCAGCATATGACAGTGGACTAAGGACTG (protein concentration 10 nM),TF binding intensity,ETS1,113
GGCCAGAGGAGGGCGCGGAAGTGTTGCCTGGGTGAG (protein concentration 2 nM),TF binding intensity,RUNX1,917
ACAGTTGCTCCGTCTCTTCCTGTGTCTGGCTTTATT (protein concentration 2 nM),TF binding intensity,RUNX1,876
GCGTACACCTGCCGCCGGAAGAAGAGCGACGGTCGC (protein concentration 2 nM),TF binding intensity,RUNX1,909
TCTCGCCCCTCATCCCGGAAAGGAAGACTCTGAATG (protein concentration 2 nM),TF binding intensity,RUNX1,891
CAACGTTCTTCTGTTCTTCCGTCTGTCGACCGAACT (protein concentration 2 nM),TF binding intensity,RUNX1,945
CTTCTGTCTCCAAAACGGAAATAATAACTTGAGATT (protein concentration 2 nM),TF binding intensity,RUNX1,989
CTCACCAGTCACCCCAGGAAACTCTGCCCCTTTACA (protein concentration 2 nM),TF binding intensity,RUNX1,950
AGGAGTTTGCTCATCCTTCCGGATCCAAAGGCTGCG (protein concentration 2 nM),TF binding intensity,RUNX1,712
ACGGCAAGTAAAGTGTTTCCGGCTCAGGTGTCATGG (protein concentration 2 nM),TF binding intensity,RUNX1,852
CCATGATGTTTGTGATTTCCGGCAGATGATGAGTAA (protein concentration 2 nM),TF binding intensity,RUNX1,970
CTGATTCACTGCCCTCTTCCGCTCTGAGGCGTCGCC (protein concentration 2 nM),TF binding intensity,RUNX1,1030
CAGGCTCGACACGGGCGGAACAAACGGGCTCCACTA (protein concentration 2 nM),TF binding intensity,RUNX1,769
CAAAATGCTTAAAAGGTAACTTGACTCTTTGTTTGG (protein concentration 10 nM),TF binding intensity,ETS1,123
CTGCTCGGCCAGGTCCGGAAAGAGAGAACGGGCTGG (protein concentration 2 nM),TF binding intensity,RUNX1,859
TGCTCTAGAGATGTGATCGTCCTCATTTCATGAAGG (protein concentration 10 nM),TF binding intensity,ETS1,121
ATCAAGGCGCGGCGGCGGAAAAATGTGAAATGGCTT (protein concentration 2 nM),TF binding intensity,RUNX1,920
TACTACTATAAAGATGGATACATGTCGTTATACATT (protein concentration 10 nM),TF binding intensity,ETS1,106
GCTCCATCACCTCCTCTTCCGGTCCCTCCTCTAGGG (protein concentration 2 nM),TF binding intensity,RUNX1,1160
GGTCCCAGGAGAGGGGTTCCGGGGTGAAAGAGTGAG (protein concentration 2 nM),TF binding intensity,RUNX1,1060
CCTTTTTCGCCTCCTTTTCCTGCCCCAAGACTAGAG (protein concentration 2 nM),TF binding intensity,RUNX1,1290
GAAAAACAGACAGACAGGAAGAGAGAGAGACAGACA (protein concentration 2 nM),TF binding intensity,RUNX1,903
AGTTTCACTGCCCTAAAAATCCTCCGTGCGCCGCCT (protein concentration 10 nM),TF binding intensity,ETS1,123
TGGGCGGGGAGAGGACGGAAGGAGTAGGCTTCGGGA (protein concentration 2 nM),TF binding intensity,RUNX1,1020
GGCTGAGGTGTCTGTGTTGGCAGCAGGAGCCTCTCT (protein concentration 10 nM),TF binding intensity,ETS1,128
GAAATATGACAAAAAACCCCTATCCTATGATAAGTC (protein concentration 10 nM),TF binding intensity,ETS1,146
TGAAAAAGGGGAGGGCGGAAGTGACGAGCCGTAGCC (protein concentration 2 nM),TF binding intensity,RUNX1,891
GGCATCTACCTCCCAGGAGCAAGCGGGAGACAGCCC (protein concentration 10 nM),TF binding intensity,ETS1,134
CGAGCTTAGAAGGCGCTTCCGATGGGCGGAGTTTAG (protein concentration 2 nM),TF binding intensity,RUNX1,742
TCGGCGGCGGAGCACCGGAAGTTCTGCAGCACTGGC (protein concentration 2 nM),TF binding intensity,RUNX1,880
GAAGGGGTTTCAGGACGGAAGCAAACACATATTCAA (protein concentration 2 nM),TF binding intensity,RUNX1,912
AAGTAAGCCCCGCCCCGGAACGGGCAGAAGTAGAGG (protein concentration 2 nM),TF binding intensity,RUNX1,1060
GGGCCTGCGCGCGCACTTCCGCTCTCCCCTCCGGCT (protein concentration 2 nM),TF binding intensity,RUNX1,759
ACGGAGCTTGCTCTGGCCATCTCTGTCCCTGCCTGT (protein concentration 10 nM),TF binding intensity,ETS1,102
TCCAGGGCCACCCCATTTCCTGCCCTCAGCACTTCG (protein concentration 2 nM),TF binding intensity,RUNX1,929
AATTCTGGGGAGCGAAGGAAATTGGCTTTCGAGGCG (protein concentration 2 nM),TF binding intensity,RUNX1,1200
